Over roughly 25,000 sequences, “ln(normalized median fluorescence intensity)” has its median near 9.3; the highest 2% begin near 10. Only a selection was taken, and the highest values are over-represented in it overall.
System: PF3D7_0420300 AP2 domain 1 (GST-tagged)
Assay: gcPBM binding intensity (ln(normalized median fluorescence intensity)); higher = stronger DNA binding
Procedure, shortened: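 GST-tagged P. falciparum DNA-binding domains, expressed in E. coli (about 25 μg on average), were applied for 1 h to an Agilent 4 × 180k array of primer-extended double-stranded 36-bp intergenic genomic probes plus negative controls. The binding buffer was 1× PBS with 1% milk, 0.2 mg/ml BSA, 0.5% salmon testes DNA and 0.03% Triton X-100. Bound protein was detected with Alexa488 anti-GST antibody and scanned at 488 nm. Binding intensity is the highest Masliner-normalised natural-log median intensity across replicate spots of either probe orientation.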

Sequence	gcPBM binding intensity (ln)
AACATATATATATATACATGCATATGAACAACGAAT [TGCATGCA_site93]	9.62
TTTAGTGTTATAAAAAGTACATAATAATTCCTTTTC [XGTACX_site3208]	8.95
TATAACAAATAAAAATGTACATATATATAATATATA [XGTACX_site6173]	9.38
TAGACTCCCAGACACACACACACACCCATATAATAT [CACACA_site593]	10.2
CAAACCCACCAACACACACACACAAAAATGATTAAA [CACACA_site2432]	9.82
CATATAAGACAAAAGGTGCAATTTTAATGCTTTTAT [GTGCAC_site9432]	9.31
CACACGCACGAACACACACACACACGCATATAAATA [CACACA_site6302]	10.3
ATTCATTCATATGTTACACACACACCGACACATAAA [CACACA_site5749]	10
TGTGCCCAAAATTATGCACACACCTAAAATTAATTT [CACACA_site2914]	9.42
ATTTATTAAAAGAAATGTACAGAAAATGTTTGGAAT [XGTACX_site7187]	9.26
TAGAAGCAGAAACACACACACATACATACACATACA [CACACA_site1467]	9.99
CATTATAAGAAACACACACACATATATATATATATA [CACACA_site1051]	9.73
AAAAGAGAAATGGGCACACACACACCCATTATATAT [CACACA_site1530]	9.88
AATTTAAAAGAAAAAGAAAAATAATAAACAGAAGCA [XGTACX_negctrl_site503]	9.68
AACATACATAGACACACACACACACGCACACGCACA [CACACA_site6373]	10.3
GAGAAATTTATACATACACACATATAAATATTATAG [CACACA_site7819]	9.6
AATATAAGAAAAATAACACACACATAAACATATATA [CACACA_site8899]	10.1
TATATATATATATTATGTACTCATTTATTATCTTTT [XGTACX_site8051]	9.36
TATACATACAGACCCACACACAAAAAAAAAAAAAAA [CACACA_site6536]	9.38

Sequence	gcPBM binding intensity (ln)
CTAAAATACGAACACACACACACATATAAATAAATA [CACACA_site7872]	10.3
AAAAATTTGGCATACACACACACACCCACACCCACA [CACACA_site587]	10.2
TTGTGTTTTATTATTTTATTATTACTATTATAATGT [GTGCAC_negctrl_site484]	9.62
CATATACACCAACACACACACACACCCACAAAAAAA [CACACA_site496]	10.2
AATATTAAAATATAAACACACAAAATTCAATTATAT [CACACA_site5971]	9.61
GCAAATCTTATATGAAGTACATATCTTATAAATAAA [XGTACX_site6903]	8.96
TATAATATATATGTAACACACAAAAGTTATATACTT [CACACA_site2868]	9.37
TATATATATATAATAGTGCATAAATAAATATATAAA	9.28
ATAAAAATAAAATGGACACACATATATACATATTTG [CACACA_site3277]	9.68
CAAATACACGGACACACACACACAAAAAAAAAAAAA [CACACA_site6385]	10.1
TAAATACAAAAATGCACACGAAAAGTAATATATATA [CACACA_site6151]	9.64
CAAGCACAGAAACACACACACACACCGACACAGACA [CACACA_site4359]	10.2
TTATACTTTGGGTGGTGTACTATATTATGCTTATAA [XGTACX_site1106]	9.51
ATATATTTTATTCCTATATATATATATATATATATA [GTGCAC_negctrl_site556]	9.27
AAAACATACCTATATACACACATATAAATATAAATA [CACACA_site6956]	9.71
CAACAATTTCGTCATACACACATTCAGAATATAGAT [CACACA_site7166]	9.68
CATACACCCGGACACACACACACACCCATATATAAT [CACACA_site4494]	10.3
AAAAAAAAAAAAAAAACACACATACATACATACATA [CACACA_site6125]	9.61
AAATTTTTTAATTTTTCTCATTTAATTTAAAAATTA [GTGCAC_negctrl_site155]	8.88

Sequence	gcPBM binding intensity (ln)
TATAATAGTTCATAGGTGCAATATAATAAATTTATA [GTGCAC_site9573]	9.13
TAAACACCCATATAAACACACATATAAACACCCATA [CACACA_site5382]	9.84
GCATATGTTCAGCGTTGTACATAAAAAAAAACATAT [XGTACX_site5974]	9.07
AATATATAAGTGTTGTGTACTAAAGTATTTTCCTAT [XGTACX_site1622]	9.5
ACAAAATAAAGACACACACACAAACACAAAAAAATA [CACACA_site7568]	10.2
CATACACGCGGACACACACACACACGCATATATAAC [CACACA_site6427]	10.4
ACCTATTTCAAACACACACACACACCCACAAACATA [CACACA_site977]	10.4
TATATATATATATACACACACACACCCATATATATA [CACACA_site2538]	10
AAAACTTTTTTAACAGAAAAATAGGGATACAATATA [CACACA_negctrl_site1708]	9.35
CATACATACATACATACACACATACAGATATATATA [CACACA_site4890]	9.84
AAAAAAAAAAGACACACACACACACGCATATACATA [CACACA_site7289]	10.2
AAAAAAAAAAAAAAGGTGCAAATAAATTAACCTTAT	9.16
TTTTCATTAAGATACTTATAATAGTTTATTAGTAAA [CACACA_negctrl_site586]	8.77
AAGAATTATATTAATAGTACATATATATTAATTTAT [XGTACX_site5713]	9.08
TACATACACAGACACACACACATATATATATATATA [CACACA_site3557]	9.89
TCATAGTAGAAACACACACACACACCCATATATATA [CACACA_site1737]	10.2
TATAGATACATATACACACACACACCGACATATATA [CACACA_site9138]	10.3
ATACAGAAAAAAAACACACACACATAATATACATAC [CACACA_site1933]	10.1
ATATTATTGTAGAAATGTACATATATATATATATAT [XGTACX_site1882]	9.31

Reference: the supplement of paper PMC11417369
